What all share (test): DAPPL (digital affinity profiling via proximity ligation, sequencing); 10 mM Tris-HCl pH 7.5, 50 mM NaCl, 1 mM DTT, 4% glycerol, room temperature, 30 min; GST-TFs on glutathione beads, 16-mer random dsDNA library, 0.1% formaldehyde crosslink after washing; high values mean tight binding
One experiment has as its target T1, FLI1 (Homo sapiens, UniProt Q01543 1-452).
T1 sequence: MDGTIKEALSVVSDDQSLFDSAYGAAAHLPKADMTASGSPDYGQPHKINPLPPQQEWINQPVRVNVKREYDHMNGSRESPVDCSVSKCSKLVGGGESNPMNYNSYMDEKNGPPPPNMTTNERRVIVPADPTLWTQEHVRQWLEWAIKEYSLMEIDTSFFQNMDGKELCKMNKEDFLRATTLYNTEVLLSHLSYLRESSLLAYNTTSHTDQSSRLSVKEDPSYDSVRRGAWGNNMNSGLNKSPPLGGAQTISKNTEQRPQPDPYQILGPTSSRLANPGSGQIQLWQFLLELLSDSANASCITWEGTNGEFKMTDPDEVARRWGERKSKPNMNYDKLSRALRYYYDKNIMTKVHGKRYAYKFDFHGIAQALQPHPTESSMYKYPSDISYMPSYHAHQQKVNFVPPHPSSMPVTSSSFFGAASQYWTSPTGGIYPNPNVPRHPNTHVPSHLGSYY
The settings on record: protein: recombinant; tags: N-terminal GST; dsDNA, one strand shown. Put shortly:
(§1)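 Binding signal is defined as a hexamer's read frequency for one factor over its frequency for the tag-only sample. To obtain reads, GST-fused human transcription factors were expressed in yeast, captured on glutathione beads, barcoded with DNA and pooled with that sample. Pools met 200 nmole of a 16-mer random double-stranded DNA library in Tris/NaCl/DTT/glycerol buffer for 30 min at room temperature before washing, 0.1% formaldehyde crosslinking, proximity ligation (BsaI/T4 ligase, 1 h, 37 °C), PCR and Illumina NextSeq500 sequencing.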

Another experiment deals with T2, ELK1 (Homo sapiens, UniProt P19419 1-428).
T2 sequence: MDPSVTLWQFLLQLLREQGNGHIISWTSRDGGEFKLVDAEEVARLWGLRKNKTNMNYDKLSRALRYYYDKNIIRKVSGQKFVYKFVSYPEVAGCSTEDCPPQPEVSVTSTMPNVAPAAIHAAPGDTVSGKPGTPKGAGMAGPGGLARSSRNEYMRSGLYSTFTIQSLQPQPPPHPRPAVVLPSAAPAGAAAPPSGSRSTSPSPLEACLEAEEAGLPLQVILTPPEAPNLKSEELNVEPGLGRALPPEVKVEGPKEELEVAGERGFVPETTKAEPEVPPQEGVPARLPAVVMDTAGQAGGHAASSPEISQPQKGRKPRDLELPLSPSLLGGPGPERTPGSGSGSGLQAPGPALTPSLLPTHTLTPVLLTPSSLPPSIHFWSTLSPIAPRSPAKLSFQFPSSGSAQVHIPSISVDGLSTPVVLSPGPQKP
Particulars: protein: recombinant; tags: N-terminal GST; dsDNA, one strand shown. A digest of the protocol:
as §1

A further experiment addresses T3, GABPA (Homo sapiens, UniProt Q06546 1-454).
T3 sequence: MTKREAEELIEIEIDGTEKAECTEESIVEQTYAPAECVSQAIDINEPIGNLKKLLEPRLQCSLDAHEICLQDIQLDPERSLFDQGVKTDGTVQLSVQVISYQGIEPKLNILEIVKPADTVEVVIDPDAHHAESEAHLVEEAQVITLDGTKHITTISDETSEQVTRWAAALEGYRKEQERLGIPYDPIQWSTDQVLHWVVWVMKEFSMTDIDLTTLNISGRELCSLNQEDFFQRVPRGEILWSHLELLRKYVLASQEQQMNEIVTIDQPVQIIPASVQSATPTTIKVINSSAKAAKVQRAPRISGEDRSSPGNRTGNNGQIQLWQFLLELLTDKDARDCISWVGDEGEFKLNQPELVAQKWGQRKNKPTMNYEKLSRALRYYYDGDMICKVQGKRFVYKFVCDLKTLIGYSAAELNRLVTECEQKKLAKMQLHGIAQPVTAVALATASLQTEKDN
The settings on record: protein: recombinant; tags: N-terminal GST; dsDNA, one strand shown. Put shortly: as §1

A further experiment deals with T4, ERG (Homo sapiens, UniProt P11308 1-479).
T4 sequence: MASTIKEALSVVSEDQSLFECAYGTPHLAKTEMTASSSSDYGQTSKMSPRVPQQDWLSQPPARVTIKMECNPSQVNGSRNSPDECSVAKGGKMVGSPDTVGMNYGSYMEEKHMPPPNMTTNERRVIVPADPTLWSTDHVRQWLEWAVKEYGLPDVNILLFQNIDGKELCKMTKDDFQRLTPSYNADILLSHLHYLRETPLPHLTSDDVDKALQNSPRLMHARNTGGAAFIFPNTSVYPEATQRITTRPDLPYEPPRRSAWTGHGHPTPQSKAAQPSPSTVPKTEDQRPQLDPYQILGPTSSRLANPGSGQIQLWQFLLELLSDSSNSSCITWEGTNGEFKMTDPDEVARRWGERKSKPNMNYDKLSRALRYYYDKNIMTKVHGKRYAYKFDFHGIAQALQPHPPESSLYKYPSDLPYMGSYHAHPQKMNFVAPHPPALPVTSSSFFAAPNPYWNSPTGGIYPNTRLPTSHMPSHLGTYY
The settings on record: protein: recombinant; tags: N-terminal GST; dsDNA, one strand shown. Put shortly:
as §1

The target in another experiment is ELF1 (Homo sapiens, UniProt P32519 1-619). Particulars: protein: recombinant; tags: N-terminal GST; dsDNA, one strand shown. Put shortly: as §1
For a further experiment, the target named is T5, EHF (Homo sapiens, UniProt Q9NZC4 1-300).
T5 sequence: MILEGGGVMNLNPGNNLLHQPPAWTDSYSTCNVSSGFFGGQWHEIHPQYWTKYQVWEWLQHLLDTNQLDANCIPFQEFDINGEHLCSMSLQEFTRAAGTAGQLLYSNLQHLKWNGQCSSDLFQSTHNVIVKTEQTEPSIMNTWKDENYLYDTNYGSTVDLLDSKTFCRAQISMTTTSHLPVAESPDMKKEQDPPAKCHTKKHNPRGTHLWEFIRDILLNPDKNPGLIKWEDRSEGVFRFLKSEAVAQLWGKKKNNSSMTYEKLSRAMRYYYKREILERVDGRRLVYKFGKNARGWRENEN
The settings on record: protein: recombinant; tags: N-terminal GST; dsDNA, one strand shown. Put shortly: as §1

The next experiment deals with SPI1 (Homo sapiens, UniProt P17947 1-270). The settings on record: protein: recombinant; tags: N-terminal GST; dsDNA, one strand shown. Put shortly:
as §1

In another experiment the target is SPIB (Homo sapiens, UniProt Q01892 1-262). Particulars: protein: recombinant; tags: N-terminal GST; dsDNA, one strand shown. A digest of the protocol: as §1
The next experiment concerns the target T6, ELK3 (Homo sapiens, UniProt P41970 1-407).
T6 sequence: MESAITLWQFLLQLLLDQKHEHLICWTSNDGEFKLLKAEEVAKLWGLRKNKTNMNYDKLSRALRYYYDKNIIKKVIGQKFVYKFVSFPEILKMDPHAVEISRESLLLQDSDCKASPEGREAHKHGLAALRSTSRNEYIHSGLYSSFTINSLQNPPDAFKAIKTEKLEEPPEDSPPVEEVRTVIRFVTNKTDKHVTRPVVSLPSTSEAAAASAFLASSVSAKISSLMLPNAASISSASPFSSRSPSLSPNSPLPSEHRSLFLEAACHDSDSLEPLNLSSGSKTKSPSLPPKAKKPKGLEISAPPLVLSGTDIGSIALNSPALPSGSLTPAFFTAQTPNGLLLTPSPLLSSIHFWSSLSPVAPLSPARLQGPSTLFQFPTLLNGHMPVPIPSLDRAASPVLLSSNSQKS
Particulars: protein: recombinant; tags: N-terminal GST; dsDNA, one strand shown. A digest of the protocol: as §1

Another experiment deals with T7, FEV (Homo sapiens, UniProt Q99581 1-238).
T7 sequence: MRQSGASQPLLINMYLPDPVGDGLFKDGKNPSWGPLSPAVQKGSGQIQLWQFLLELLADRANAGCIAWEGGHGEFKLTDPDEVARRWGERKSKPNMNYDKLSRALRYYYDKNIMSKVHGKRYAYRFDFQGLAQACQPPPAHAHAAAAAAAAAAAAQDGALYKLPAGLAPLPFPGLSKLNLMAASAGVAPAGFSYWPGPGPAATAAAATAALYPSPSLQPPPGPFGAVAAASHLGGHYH
Particulars: protein: recombinant; tags: N-terminal GST; dsDNA, one strand shown. A digest of the protocol: as §1

For a further experiment, the target named is ETV5 (Homo sapiens, UniProt P41161 1-510). The settings on record: protein: recombinant; tags: N-terminal GST; dsDNA, one strand shown. A digest of the protocol:
as §1

In a further experiment the target is HSF1 (Homo sapiens, UniProt Q00613 1-529). Particulars: protein: recombinant; tags: N-terminal GST; chain copies: 3; dsDNA, one strand shown. Put shortly:
as §1

The next experiment has as its target ELF4 (Homo sapiens, UniProt Q99607 1-663). The settings on record: protein: recombinant; tags: N-terminal GST; dsDNA, one strand shown. Put shortly: as §1
The target of another experiment is T8, ELK4 (Homo sapiens, UniProt P28324-2 1-405).
T8 sequence: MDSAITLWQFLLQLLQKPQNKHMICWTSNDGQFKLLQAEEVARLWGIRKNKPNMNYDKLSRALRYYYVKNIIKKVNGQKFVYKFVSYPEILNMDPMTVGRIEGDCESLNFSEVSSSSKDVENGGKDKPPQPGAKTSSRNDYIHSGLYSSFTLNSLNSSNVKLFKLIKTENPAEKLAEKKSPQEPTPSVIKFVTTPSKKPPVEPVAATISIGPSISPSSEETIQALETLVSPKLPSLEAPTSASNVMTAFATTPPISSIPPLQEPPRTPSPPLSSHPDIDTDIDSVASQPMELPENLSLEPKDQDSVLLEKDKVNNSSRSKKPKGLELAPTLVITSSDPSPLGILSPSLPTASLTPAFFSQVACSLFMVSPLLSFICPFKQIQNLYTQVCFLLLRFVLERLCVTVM
Particulars: protein: recombinant; tags: N-terminal GST; dsDNA, one strand shown. Put shortly: as §1

In the next experiment the target is T9, ETV2 (Homo sapiens, UniProt O00321 1-342).
T9 sequence: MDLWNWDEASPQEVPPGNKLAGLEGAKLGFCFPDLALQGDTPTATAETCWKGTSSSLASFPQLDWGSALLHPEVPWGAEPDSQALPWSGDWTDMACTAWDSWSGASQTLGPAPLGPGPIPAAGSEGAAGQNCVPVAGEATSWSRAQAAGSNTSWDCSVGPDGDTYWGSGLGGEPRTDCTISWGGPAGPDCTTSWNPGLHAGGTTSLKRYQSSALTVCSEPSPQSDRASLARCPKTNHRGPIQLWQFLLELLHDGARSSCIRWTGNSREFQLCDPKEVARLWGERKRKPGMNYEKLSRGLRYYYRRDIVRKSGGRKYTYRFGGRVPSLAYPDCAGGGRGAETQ
Particulars: protein: recombinant; tags: N-terminal GST; dsDNA, one strand shown. A digest of the protocol:
as §1

The target of the next experiment is T10, ELF3 (Homo sapiens, UniProt P78545 1-371).
T10 sequence: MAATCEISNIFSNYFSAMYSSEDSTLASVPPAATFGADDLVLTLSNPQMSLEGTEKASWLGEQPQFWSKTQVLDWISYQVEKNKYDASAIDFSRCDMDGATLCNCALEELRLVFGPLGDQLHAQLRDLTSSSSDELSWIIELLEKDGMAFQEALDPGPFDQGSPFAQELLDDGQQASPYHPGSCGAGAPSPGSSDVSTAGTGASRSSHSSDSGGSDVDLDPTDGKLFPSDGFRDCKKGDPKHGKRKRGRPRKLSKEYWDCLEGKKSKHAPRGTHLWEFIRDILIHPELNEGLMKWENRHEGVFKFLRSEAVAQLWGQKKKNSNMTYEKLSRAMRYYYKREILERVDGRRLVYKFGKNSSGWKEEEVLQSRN
The settings on record: protein: recombinant; tags: N-terminal GST; dsDNA, one strand shown. A digest of the protocol: as §1

The target of the next experiment is ETV1 (Homo sapiens, UniProt P50549 1-477). The settings on record: protein: recombinant; tags: N-terminal GST; dsDNA, one strand shown. A digest of the protocol:
as §1

ETV1, sequence (P50549 whole entry): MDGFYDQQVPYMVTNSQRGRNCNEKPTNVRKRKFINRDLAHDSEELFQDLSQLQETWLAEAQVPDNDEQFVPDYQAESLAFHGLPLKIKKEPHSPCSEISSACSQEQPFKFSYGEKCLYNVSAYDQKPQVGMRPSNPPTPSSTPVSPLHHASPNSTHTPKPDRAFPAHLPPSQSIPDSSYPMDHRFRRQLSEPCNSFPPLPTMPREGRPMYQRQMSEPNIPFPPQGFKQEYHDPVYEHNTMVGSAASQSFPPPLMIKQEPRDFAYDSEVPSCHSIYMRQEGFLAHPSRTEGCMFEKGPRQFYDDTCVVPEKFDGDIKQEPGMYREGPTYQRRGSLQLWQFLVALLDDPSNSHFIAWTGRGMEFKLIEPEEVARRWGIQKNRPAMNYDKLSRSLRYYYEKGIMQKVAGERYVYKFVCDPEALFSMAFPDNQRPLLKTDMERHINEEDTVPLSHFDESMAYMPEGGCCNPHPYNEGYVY
ETV5, sequence (P41161 whole entry): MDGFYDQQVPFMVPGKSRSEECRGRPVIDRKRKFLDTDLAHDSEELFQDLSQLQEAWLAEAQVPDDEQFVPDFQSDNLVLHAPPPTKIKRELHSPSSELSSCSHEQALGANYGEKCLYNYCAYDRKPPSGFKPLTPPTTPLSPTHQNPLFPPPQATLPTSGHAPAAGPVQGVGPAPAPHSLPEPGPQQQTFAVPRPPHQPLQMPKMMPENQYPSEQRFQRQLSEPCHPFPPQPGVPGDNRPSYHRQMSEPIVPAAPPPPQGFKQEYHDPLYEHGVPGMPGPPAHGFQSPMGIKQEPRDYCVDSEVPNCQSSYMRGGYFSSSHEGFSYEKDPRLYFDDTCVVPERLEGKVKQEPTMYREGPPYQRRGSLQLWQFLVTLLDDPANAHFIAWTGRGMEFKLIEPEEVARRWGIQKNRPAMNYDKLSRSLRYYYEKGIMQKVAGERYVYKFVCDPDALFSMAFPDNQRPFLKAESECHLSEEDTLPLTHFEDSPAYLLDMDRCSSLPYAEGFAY
ELF4, sequence (Q99607 whole entry): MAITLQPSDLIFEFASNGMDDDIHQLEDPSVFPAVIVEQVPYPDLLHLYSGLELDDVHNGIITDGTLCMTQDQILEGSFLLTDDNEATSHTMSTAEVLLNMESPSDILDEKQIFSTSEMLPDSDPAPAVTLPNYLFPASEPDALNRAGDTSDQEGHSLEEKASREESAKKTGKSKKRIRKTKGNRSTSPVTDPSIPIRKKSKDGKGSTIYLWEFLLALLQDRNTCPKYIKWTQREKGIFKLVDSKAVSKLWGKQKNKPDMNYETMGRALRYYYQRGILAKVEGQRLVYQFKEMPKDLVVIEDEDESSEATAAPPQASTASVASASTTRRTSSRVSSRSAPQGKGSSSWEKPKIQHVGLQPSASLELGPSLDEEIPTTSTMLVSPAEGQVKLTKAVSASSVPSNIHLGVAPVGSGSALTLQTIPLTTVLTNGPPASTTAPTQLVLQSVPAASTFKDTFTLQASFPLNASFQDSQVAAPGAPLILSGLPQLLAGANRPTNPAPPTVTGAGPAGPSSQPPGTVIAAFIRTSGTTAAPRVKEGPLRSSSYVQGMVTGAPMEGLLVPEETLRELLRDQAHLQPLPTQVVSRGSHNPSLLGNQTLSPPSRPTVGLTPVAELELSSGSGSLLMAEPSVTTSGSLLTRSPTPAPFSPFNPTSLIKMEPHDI
ELF1, sequence (P32519 whole entry): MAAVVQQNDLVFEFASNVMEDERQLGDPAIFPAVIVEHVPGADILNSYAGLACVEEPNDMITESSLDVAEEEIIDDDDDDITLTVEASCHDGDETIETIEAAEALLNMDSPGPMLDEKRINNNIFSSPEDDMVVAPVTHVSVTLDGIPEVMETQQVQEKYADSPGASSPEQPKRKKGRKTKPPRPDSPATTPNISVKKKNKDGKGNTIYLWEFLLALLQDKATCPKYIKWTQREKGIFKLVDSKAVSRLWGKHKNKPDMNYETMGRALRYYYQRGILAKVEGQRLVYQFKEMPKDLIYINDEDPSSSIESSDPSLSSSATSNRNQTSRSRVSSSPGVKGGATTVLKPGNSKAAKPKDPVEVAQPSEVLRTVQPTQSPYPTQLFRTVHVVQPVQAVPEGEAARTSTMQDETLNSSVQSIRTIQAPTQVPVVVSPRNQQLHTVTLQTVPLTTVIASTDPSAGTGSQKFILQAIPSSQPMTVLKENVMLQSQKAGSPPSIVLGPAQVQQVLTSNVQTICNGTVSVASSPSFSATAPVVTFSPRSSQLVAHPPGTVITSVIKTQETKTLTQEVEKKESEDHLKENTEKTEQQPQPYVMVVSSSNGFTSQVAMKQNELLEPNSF
HSF1, sequence (Q00613 whole entry): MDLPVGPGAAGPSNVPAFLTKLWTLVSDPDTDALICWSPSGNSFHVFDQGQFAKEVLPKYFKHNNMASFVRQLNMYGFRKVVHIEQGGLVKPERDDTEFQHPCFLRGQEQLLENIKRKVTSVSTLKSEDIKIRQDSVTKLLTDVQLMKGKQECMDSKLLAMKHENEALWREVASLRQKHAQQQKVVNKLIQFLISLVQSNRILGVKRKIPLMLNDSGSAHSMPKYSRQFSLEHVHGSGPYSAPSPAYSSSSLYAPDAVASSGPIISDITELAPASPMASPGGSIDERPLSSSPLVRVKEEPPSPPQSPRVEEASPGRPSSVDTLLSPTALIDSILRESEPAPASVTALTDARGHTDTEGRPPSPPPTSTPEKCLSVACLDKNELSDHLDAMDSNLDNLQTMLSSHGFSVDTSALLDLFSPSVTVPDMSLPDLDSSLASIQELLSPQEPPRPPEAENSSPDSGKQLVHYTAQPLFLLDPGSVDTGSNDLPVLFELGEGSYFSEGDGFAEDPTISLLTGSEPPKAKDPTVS
SPIB, sequence (Q01892 whole entry): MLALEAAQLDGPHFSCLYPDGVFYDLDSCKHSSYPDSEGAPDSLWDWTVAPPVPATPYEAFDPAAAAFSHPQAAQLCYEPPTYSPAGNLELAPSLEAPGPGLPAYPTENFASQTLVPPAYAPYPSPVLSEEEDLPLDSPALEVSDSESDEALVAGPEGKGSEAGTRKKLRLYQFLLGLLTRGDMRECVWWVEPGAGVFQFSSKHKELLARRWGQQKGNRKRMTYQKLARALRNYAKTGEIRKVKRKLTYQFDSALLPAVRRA

ACTGTT: the binding signal with FLI1 is 1.15 fold enrichment (6-mer frequency, TF over GST control); in the experiment with ELK1, 1.03 fold enrichment (6-mer frequency, TF over GST control); in the experiment with GABPA it was 1.23 fold enrichment (6-mer frequency, TF over GST control); with ERG, 1.16 fold enrichment (6-mer frequency, TF over GST control); in the experiment with ELF1 it was 1.11 fold enrichment (6-mer frequency, TF over GST control); with EHF it was 1.13 fold enrichment (6-mer frequency, TF over GST control). Moreover, the binding signal with SPI1 is 1.16 fold enrichment (6-mer frequency, TF over GST control); in the experiment with SPIB it was 1.15 fold enrichment (6-mer frequency, TF over GST control); with ELK3 it was 1.18 fold enrichment (6-mer frequency, TF over GST control); in the experiment with FEV, 1.1 fold enrichment (6-mer frequency, TF over GST control); with ETV5, 1.1 fold enrichment (6-mer frequency, TF over GST control); with HSF1, 1.03 fold enrichment (6-mer frequency, TF over GST control). In addition, the binding signal with ELF4 was 1.2 fold enrichment (6-mer frequency, TF over GST control); in the experiment with ELK4, 1.09 fold enrichment (6-mer frequency, TF over GST control); in the experiment with ETV2, 1.23 fold enrichment (6-mer frequency, TF over GST control); with ELF3, 1.03 fold enrichment (6-mer frequency, TF over GST control); in the experiment with ETV1 it was 1.12 fold enrichment (6-mer frequency, TF over GST control).

As to GAACCA, the binding signal is 1.02 fold enrichment (6-mer frequency, TF over GST control) with FLI1; 1.05 fold enrichment (6-mer frequency, TF over GST control) in the experiment with ELK1; 1.05 fold enrichment (6-mer frequency, TF over GST control) in the experiment with GABPA; 1.05 fold enrichment (6-mer frequency, TF over GST control) with ELF1; 1.08 fold enrichment (6-mer frequency, TF over GST control) with EHF; 1.02 fold enrichment (6-mer frequency, TF over GST control) with ETV5. Also, the binding signal with HSF1 is 1.03 fold enrichment (6-mer frequency, TF over GST control); with ELF4, 1.02 fold enrichment (6-mer frequency, TF over GST control); with ELK4, 1.06 fold enrichment (6-mer frequency, TF over GST control); with ETV2, 1.02 fold enrichment (6-mer frequency, TF over GST control); with ELF3 it was 1.09 fold enrichment (6-mer frequency, TF over GST control); in the experiment with ETV1 it was 1 fold enrichment (6-mer frequency, TF over GST control).

The record behind these values is paper PMC7862700, “An all-to-all approach to the identification of sequence-specific readers for epigenetic DNA modifications on cytosine”.
